According to the supplement of paper PMC6555819:

Test system: VDR:RXRa (NR concentration 270 nM, RXRa partner concentration 90 nM)
Experiment: PBM binding z-score (relative to random genomic background probes); higher = stronger binding; sequences stand for … in GC…GCGATTGACAGCGTAGAATGAAGG
Procedure: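 Protein-binding microarray (Agilent 4x180K custom design, double-stranded 60-nt probes: 5' GC cap, 34-nt variable region, 24-nt constant primer region; full probe sequence given). Purified or IVT nuclear receptor:RXRα heterodimers (3:1 NR:RXRα, mostly 270:90 nM) or homodimers were incubated for 1 h in PBS with 2% milk and no ligand, then detected with Alexa488 antibodies. Fluorescence from o1-orientation probes (~5 replicates averaged) was converted to z-scores against 500 random hg19 background probes. Variable regions are seed direct-repeat (DR0–DR5) sites, all their single-nucleotide variants and half-site ablations.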

Question: ATCGAAAGGTCGACTAGGTGAGTATACACCGTTT was tested. Which PBM binding z-score did it give?
Answer: 3.25

Question: For CCTCGGAAGACAGAAGGTCAGAGCTGTCCGCTTT, which PBM binding z-score is on record?
Answer: 1.01

Question: For CCTTACGGGTCACGAGGTAATAGCACGACGAGCG, which PBM binding z-score is on record?
Answer: 4.18

Question: How did the PBM binding z-score turn out when AATACAGGGTCATCGAAGGCCAGAGTACGCACAG was run?
Answer: 5.49

Question: GCTATTATTTGAAAGGGCAACCGAATGATTCTCG was tested. Which PBM binding z-score did it give?
Answer: 0.646

Question: Which PBM binding z-score does the source give for TCTTGTAGATCAATAGATGTTAAGAAAGTGCGCT here?
Answer: 0.468

Question: How did the PBM binding z-score turn out when GCGACTGGGGCAAAGCAGGTTGCCATAAGGTTGG was run?
Answer: -0.612

Question: How did the PBM binding z-score turn out when TCATATAGGTAATACAGGTGAAAGTGGGCATCTA was run?
Answer: 1.47

Question: GCTCGGAGGACAAGGTCGGAGCTTTGTCCGTAGA was tested. Which PBM binding z-score did it give?
Answer: -0.159

Question: Which PBM binding z-score does the source give for GGAACGAGGGCATTCGAGTTGATAGTATGGCGAT here?
Answer: 4.13

Question: With CGTCCAAGGTCAGAGAGGCCAGTGAATGCCGAGT as the sequence, how does the PBM binding z-score read?
Answer: 5.4

Question: Which PBM binding z-score does the source give for TCGAGTAGGTTAGTCGGGGCATTCGGCCAACATA here?
Answer: 2.15

Question: CGAACGAGGGCATGAGTTGATAGCAAATGCCGAT was tested. Which PBM binding z-score did it give?
Answer: 1.43

Question: CCTAGTTGGTCAGGAGGTCATACACCGGATATGA was tested. Which PBM binding z-score did it give?
Answer: 3.75

Question: CCTACTGGGCCACGAAAGGTCACTGATTCAGTGA was tested. Which PBM binding z-score did it give?
Answer: 3.77

Question: TCAGATAGGTAAAAGGTGAAAGTCGGTGTGGTAA was tested. Which PBM binding z-score did it give?
Answer: 0.851

Question: TCTGCTAGATCAACGATGGTCAGCTAATCTGCTA was tested. Which PBM binding z-score did it give?
Answer: -0.489

Question: TCATATAGGTAGAAGGTGAAAGTCGGTGTGGTAA was tested. Which PBM binding z-score did it give?
Answer: 0.866

Question: Which PBM binding z-score does the source give for TCTTGTAGATCAACAGGAGGTTAAGAAAGATCGA here?
Answer: 0.453

Question: How did the PBM binding z-score turn out when TCTTGTAGATCAATACAGGTTAAGAAAGTGCGCT was run?
Answer: 1.26

Question: How did the PBM binding z-score turn out when CATACAGGCTCAGCTAGGCCAGAGTAGGGACGGC was run?
Answer: -0.721

Question: With CCTAGCAGGCCAAACTGGGTCACTCAAGGCTTGA as the sequence, how does the PBM binding z-score read?
Answer: 0.616

Question: Which PBM binding z-score does the source give for TAGCCTAGGTCATTGGGACAGTATAGTACGCATC here?
Answer: 2.35

Question: ATATGTAGGTTATCGGGTCATTCTGTTTGCGCAT was tested. Which PBM binding z-score did it give?
Answer: 3.82

Question: How did the PBM binding z-score turn out when ATCTCTAGGTAACATGTTCAGTGAAAGAGAGGAC was run?
Answer: 0.0615

Question: CCTAGTGGGCCACGAAAGGTCATTGATTCAGTGA was tested. Which PBM binding z-score did it give?
Answer: 4.05

Question: How did the PBM binding z-score turn out when AATACAGGGTCACTAGGCCAGAGCAGGTACGAAT was run?
Answer: 4.03

Question: Which PBM binding z-score does the source give for AGAACCAGGGCAATGAGTTGATAGCACGGGTGGC here?
Answer: 3.6

Question: Which PBM binding z-score does the source give for GCGACTGGGGCAAAGAAGGTTACCATAAGGTTGG here?
Answer: 0.733

Question: Which PBM binding z-score does the source give for CCGACTAGGTTATGGGGCATTCAGGCAACGGTGA here?
Answer: -0.337

Question: For AGTCAAAGTTCATCTAGGTAACGGAAGATATGCT, which PBM binding z-score is on record?
Answer: 4.95

Question: How did the PBM binding z-score turn out when CTCGAAAGGTCGGTTGAGGCGAGTATACGGATAA was run?
Answer: 0.809

Question: For CCTTACCGGTCACGAGGTTATAGCACGACGAGCG, which PBM binding z-score is on record?
Answer: 2.17

Question: For CCAGACAGGTAAGAAGGTAACTCAGCCTCGATTA, which PBM binding z-score is on record?
Answer: 0.00354

Question: CCAGACAGGTGAGAATGTAACTCAGCCTCGATTA was tested. Which PBM binding z-score did it give?
Answer: -0.0872

Question: With CCCACTGGGGCAAGGTTACCATAACGCACAGCCA as the sequence, how does the PBM binding z-score read?
Answer: 0.132

Question: How did the PBM binding z-score turn out when GATACAGGGTCAGCGAGAGGCCAGAGTATGGAAA was run?
Answer: 3.67

Question: How did the PBM binding z-score turn out when CCAGACAGGCGAGAAGGTAACTCAGCCTCGATTA was run?
Answer: -0.665

Question: For TCGAGTAGGTTAGTCGGGGTATTCAGCCAACATA, which PBM binding z-score is on record?
Answer: 0.453

Question: Which PBM binding z-score does the source give for CAAACTTGGTCACAGAGGTCAAAGTCCGTGCGTA here?
Answer: 6.59
